Measured values published in the supplement of paper PMC12669032.
Unmarked numbers belong to inactive results.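 How the source made its calls: active = AUC reduced over 20% with Padj below 0.05 in at least 2 of 3 replicates; inactive = otherwise.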

The compounds below were run on Bifidobacterium longum subsp. longum (assay: growth AUC relative to DMSO control (median of replicates) (fraction); higher = more growth (less inhibition), active = hit call of the paper). Details: 20 µM; 24 h.
Outline: (§1)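 OD600 was recorded every hour for 24 h in anaerobic monocultures of gut bacteria kept at 37 °C in mGAM, seeded at OD600 0.05 and given 20 µM compound in 1% DMSO. The area under each growth curve was scaled to the plate median of solvent-only wells, or to row and column medians for the industrial chemical plate. Before this step, the minimum OD was set to 0. Reported values are medians of three biological replicates run on separate days.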

Structure (SMILES) | growth AUC
CC(C)Nc1nc(Cl)nc(NC(C)C)n1 | 1.07
CN=C=S | 1.05
Clc1ccc(Cl)c(Cl)c1 | 0.957
O=C1C2(Cl)C3(Cl)C4(Cl)C(Cl)(Cl)C5(Cl)C3(Cl)C1(Cl)C5(Cl)C24Cl (centres undefined) | 0.28 (active)
Nc1ccncc1 | 0.911
O=C(O)c1cc(Cl)ccc1Cl | 1.17

These compounds were tested on Clostridium difficile in the same assay as above. Details: 20 µM; 24 h.
Outline: as §1

Structure (SMILES) | growth AUC
CCS(=O)(=O)c1nc2ccccn2c1S(=O)(=O)NC(=O)Nc1nc(OC)cc(OC)n1 | 1.01
C[Si](Cn1cncn1)(c1ccc(F)cc1)c1ccc(F)cc1 | 1
CCSC(=O)N1CCCCCC1 | 0.992
O=[N+]([O-])c1ccc(Oc2ccc(C(F)(F)F)cc2[N+](=O)[O-])cc1 | 1.02
CC#Cc1cc(C)nc(Nc2ccccc2)n1 | 0.965
COP(=O)(OC)OC1=C(Cl)C2C=CCC12 (centres undefined) | 1
CCC(C)[C@H]1O[C@]2(C=C[C@@H]1C)C[C@@H]1C[C@@H](C/C=C(\C)[C@@H](O[C@H]3C[C@H](OC)[C@@H](O[C@H]4C[C@H](OC)[C@@H](O)[C@H](C)O4)[C@H](C)O3)[C@@H](C)/C=C/C=C3\CO[C@@H]4[C@H](O)C(C)=C[C@@H](C(=O)O1)[C@]34O)O2.CO[C@H]1C[C@H](O[C@H]2[C@H](C)O[C@@H](O[C@@H]3/C(C)=C/C[C@@H]4C[C@@H](C[C@]5(C=C[C@H](C)[C@@H](C(C)C)O5)O4)OC(=O)[C@@H]4C=C(C)[C@@H](O)[C@H]5OC/C(=C\C=C\[C@@H]3C)[C@]54O)C[C@@H]2OC)O[C@@H](C)[C@@H]1O (some centres undefined) | 0.952
C[C@@H](Oc1ccc(Oc2nc3ccc(Cl)cc3o2)cc1)C(=O)O | 0.905
N#Cc1cc(I)c(O)c(I)c1 | 0.919
CCc1cnc(C2=NC(C)(C(C)C)C(=O)N2)c(C(=O)O)c1 (centres undefined) | 0.993
CON(C)C(=O)Nc1ccc(Cl)cc1 | 1
COCC(=O)N(c1c(C)cccc1C)C(C)C(=O)OC (centres undefined) | 1.04
O=C1C[C@@H]2OCC=C3CN4CC[C@]56c7ccccc7N1[C@H]5[C@H]2[C@H]3C[C@H]46 | 0.972
CC(C)=CC1C(C(=O)OCN2C(=O)C3=C(CCCC3)C2=O)C1(C)C (centres undefined) | 0.959
CCOP(=O)(SC(C)CC)SC(C)CC (centres undefined) | 0.982
Oc1ccc(Cl)c(Cl)c1Cl | 0.998
CSc1nnc(C(C)(C)C)c(=O)n1N | 1.03
Oc1c(Cl)ccc(Cl)c1Cl | 1
CCC1COC(Cn2cncn2)(c2ccc(Cl)cc2Cl)O1 (centres undefined) | 0.994
O=[N+]([O-])/N=C1\NCCN1Cc1ccc(Cl)nc1 | 0.99

Structure (SMILES) | growth AUC
CCCCCCCCCCCCCN1CC(C)OC(C)C1 (centres undefined) | 0.923
O=[N+]([O-])c1ccc(Oc2ccc(Cl)cc2Cl)cc1 | 0.97
COc1cc(OC)nc(NC(=O)NS(=O)(=O)c2cc(NC=O)ccc2C(=O)N(C)C)n1 | 1.01
C[N+](C)(C)CCCl.[Cl-] | 1
O=c1ccc(=O)[nH][nH]1 | 0.954
CCC(C)(c1ccc(O)cc1)c1ccc(O)cc1 | 0.997
Cc1cc(C(F)(C(F)(F)F)C(F)(F)F)ccc1NC(=O)c1cccc(I)c1C(=O)NC(C)(C)CS(C)(=O)=O | 0.92
CN(C)C(=O)Nc1ccc(Cl)cc1 | 0.979
O=C(O)C1(O)c2ccccc2-c2ccc(Cl)cc21 (centres undefined) | 0.993
N#CCNC(=O)c1cnccc1C(F)(F)F | 0.99
CCOP(=S)(OCC)Oc1nc(Cl)n(C(C)C)n1 | 0.982
CCCCN(CC)C(=O)SCCC | 1.03
c1coc(-c2nc3ccccc3[nH]2)c1 | 0.971
CC(C)Nc1nc(Cl)nc(NC(C)C)n1 | 0.986
CN=C=S | 1.01
Clc1ccc(Cl)c(Cl)c1 | 0.941
O=C1C2(Cl)C3(Cl)C4(Cl)C(Cl)(Cl)C5(Cl)C3(Cl)C1(Cl)C5(Cl)C24Cl (centres undefined) | 0.0161 (active)
Nc1ccncc1 | 1
O=C(O)c1cc(Cl)ccc1Cl | 1.02

What follows are compounds tested on Collinsella aerofaciens in the same assay as above. Details: 20 µM; 24 h.
Outline: as §1

Structure (SMILES) | growth AUC
CCS(=O)(=O)c1nc2ccccn2c1S(=O)(=O)NC(=O)Nc1nc(OC)cc(OC)n1 | 0.983
C[Si](Cn1cncn1)(c1ccc(F)cc1)c1ccc(F)cc1 | 0.931
CCSC(=O)N1CCCCCC1 | 0.981
O=[N+]([O-])c1ccc(Oc2ccc(C(F)(F)F)cc2[N+](=O)[O-])cc1 | 0.93
CC#Cc1cc(C)nc(Nc2ccccc2)n1 | 0.995
COP(=O)(OC)OC1=C(Cl)C2C=CCC12 (centres undefined) | 0.964
CCC(C)[C@H]1O[C@]2(C=C[C@@H]1C)C[C@@H]1C[C@@H](C/C=C(\C)[C@@H](O[C@H]3C[C@H](OC)[C@@H](O[C@H]4C[C@H](OC)[C@@H](O)[C@H](C)O4)[C@H](C)O3)[C@@H](C)/C=C/C=C3\CO[C@@H]4[C@H](O)C(C)=C[C@@H](C(=O)O1)[C@]34O)O2.CO[C@H]1C[C@H](O[C@H]2[C@H](C)O[C@@H](O[C@@H]3/C(C)=C/C[C@@H]4C[C@@H](C[C@]5(C=C[C@H](C)[C@@H](C(C)C)O5)O4)OC(=O)[C@@H]4C=C(C)[C@@H](O)[C@H]5OC/C(=C\C=C\[C@@H]3C)[C@]54O)C[C@@H]2OC)O[C@@H](C)[C@@H]1O (some centres undefined) | 0.996
C[C@@H](Oc1ccc(Oc2nc3ccc(Cl)cc3o2)cc1)C(=O)O | 0.961
N#Cc1cc(I)c(O)c(I)c1 | 1.04
CCc1cnc(C2=NC(C)(C(C)C)C(=O)N2)c(C(=O)O)c1 (centres undefined) | 0.983
CON(C)C(=O)Nc1ccc(Cl)cc1 | 1.02
COCC(=O)N(c1c(C)cccc1C)C(C)C(=O)OC (centres undefined) | 1.02
O=C1C[C@@H]2OCC=C3CN4CC[C@]56c7ccccc7N1[C@H]5[C@H]2[C@H]3C[C@H]46 | 0.942
CC(C)=CC1C(C(=O)OCN2C(=O)C3=C(CCCC3)C2=O)C1(C)C (centres undefined) | 0.955
CCOP(=O)(SC(C)CC)SC(C)CC (centres undefined) | 0.933
Oc1ccc(Cl)c(Cl)c1Cl | 0.993
CSc1nnc(C(C)(C)C)c(=O)n1N | 1
Oc1c(Cl)ccc(Cl)c1Cl | 0.937
CCC1COC(Cn2cncn2)(c2ccc(Cl)cc2Cl)O1 (centres undefined) | 0.94
O=[N+]([O-])/N=C1\NCCN1Cc1ccc(Cl)nc1 | 0.98

Structure (SMILES) | growth AUC
CCCCCCCCCCCCCN1CC(C)OC(C)C1 (centres undefined) | 0.941
O=[N+]([O-])c1ccc(Oc2ccc(Cl)cc2Cl)cc1 | 0.998
COc1cc(OC)nc(NC(=O)NS(=O)(=O)c2cc(NC=O)ccc2C(=O)N(C)C)n1 | 1.05
C[N+](C)(C)CCCl.[Cl-] | 1.02
O=c1ccc(=O)[nH][nH]1 | 0.92
CCC(C)(c1ccc(O)cc1)c1ccc(O)cc1 | 1
Cc1cc(C(F)(C(F)(F)F)C(F)(F)F)ccc1NC(=O)c1cccc(I)c1C(=O)NC(C)(C)CS(C)(=O)=O | 1.7
CN(C)C(=O)Nc1ccc(Cl)cc1 | 1.03
O=C(O)C1(O)c2ccccc2-c2ccc(Cl)cc21 (centres undefined) | 1.03
N#CCNC(=O)c1cnccc1C(F)(F)F | 1.01
CCOP(=S)(OCC)Oc1nc(Cl)n(C(C)C)n1 | 1.02
CCCCN(CC)C(=O)SCCC | 0.982
c1coc(-c2nc3ccccc3[nH]2)c1 | 0.945
CC(C)Nc1nc(Cl)nc(NC(C)C)n1 | 0.961
CN=C=S | 1.02
Clc1ccc(Cl)c(Cl)c1 | 0.969
O=C1C2(Cl)C3(Cl)C4(Cl)C(Cl)(Cl)C5(Cl)C3(Cl)C1(Cl)C5(Cl)C24Cl (centres undefined) | 0.0984 (active)
Nc1ccncc1 | 1
O=C(O)c1cc(Cl)ccc1Cl | 0.952
